What follows are sequences tested against TNFAIP6 (assay: pooled miR-30 sensor sort-seq; sequence = guide strand). Details: shRNA.

| Sequence | sensor-assay potency score (higher = more potent) |
| --- | --- |
| TATTTCAACATAATCAGCCAAG | -1.38 |
| TGAAGCATCACTTAGAAACTTC | 0.148 |
| TATCTTCGTACTCATTTGGGAA | -0.842 |
| TTCTCTGTGGTACACACCGGCT | -1.32 |
| TACTTGAGTCTAATGTGCCAGT | -0.543 |
| TAAAAATTTGCTTTGGATCTGT | 0.758 |
| TTGTATTTTTTCCTTGACTGGA | -0.793 |
| TTATCTTCGTACTCATTTGGGA | -0.091 |
| TTCCAGTAGAAGTAGTACTTGT | -0.0924 |
| TTGAGTGTCTTCCCATAGCAAG | -1.58 |

Each sequence was assayed against TNFRSF10A in the same assay as above. Details: shRNA.

| Sequence | sensor-assay potency score (higher = more potent) |
| --- | --- |
| TTGCATACAAGGCATCCCCTGG | -0.804 |
| TTGATCATGAAGTTTGATGGTT | 0.371 |
| TTGATGGTTGCAGCTGAGCTAG | -1.28 |
| TTCTTTGTGGACACACTCGATG | -0.86 |
| TCTAAGTAGATGAACTTTCCAG | -0.118 |
| AAACTTGTCAAAGAACAGCATC | -1.04 |
| TTTCGTGAGGTCCAGCTGCCTC | -0.987 |
| TCTTCTAAGTAGATGAACTTTC | -0.791 |
| TTGAAGGTCTTGTGGACCCGGA | 0.23 |
| TTAACTCCTAACACCTAAGAGG | -0.905 |
| TGTATTAACTCCTAACACCTAA | -0.808 |

These sequences were tested against TNIP2 in the same assay as above. Details: shRNA.

| Sequence | sensor-assay potency score (higher = more potent) |
| --- | --- |
| TTTATTTTCTCTTCCAACTGTC | 0.553 |
| TTTTCTCTTCCAACTGTCTGTT | -0.371 |
| TTCAACGTGAGTCACCTTCTGT | -0.171 |
| TTCTTCTAGTCGCTCAGTCAGC | -0.848 |
| TTCTGACATGAAGTCATCCTTG | -0.577 |
| TTCTCTTCCAACTGTCTGTTGA | 0.202 |
| TTGAATCCTACTTTGAGCCCGT | 0.603 |
| TTTCTCTTCCAACTGTCTGTTG | -0.51 |
| TCCAACTGTCTGTTGAGCCGGG | -0.18 |
| TTGCTCGTCACTGAAGCACTGC | 0.0739 |
| TAACAGTCGATTTTCTTCCTGC | 0.411 |
| TATTCCATAGAACAGGATGGGG | -0.938 |

Each sequence was assayed against TNK1 in the same assay as above. Details: shRNA.

| Sequence | sensor-assay potency score (higher = more potent) |
| --- | --- |
| TTGCCTTCTTTCTGTCTCCATC | -1.2 |
| TACAAAGTCGAAGTGCTCTGGC | 0.534 |
| TAATGCTCCAGGATGCGCCAGC | -0.794 |
| TTTGCCTTCTTTCTGTCTCCAT | -0.221 |
| TTCAGAGCTTCGGACAGTCTGC | -0.64 |
| TTTCTGTCTCCATCTATGCTTC | -0.886 |
| TAGTGCTGTCTGGCACTCCTGG | -1.01 |

Reference: the OligoGym collection
